# Screening data from PubChem.
# Only some compounds are listed: those with a hit (about 5.5% of all), similar ones and a draw of the others.
# ELG1 DNA repair: blocks ELG1-dependent DNA repair in HEK293T cells; HEK293T ELG1-luciferase reporter, luminescence, 16 h; DNA damage induced by 5-fluorouridine; Potency, µM (highest dose often 46.1 µM), without a hit: top-dose activity change, negative = inhibition, usual class: inhibitors; 330,000 compounds, 2.3% hits; note: potency is the fitted concentration of half-maximal effect; nearly all actives have a fitted effect of over 55% in size
#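 Quantitative HTS, concentration-response format. 2,000 cells/well co-treated with 5-fluorouridine and compound, 16 hr in 5% CO2 at 37 °C; ONE-Glo luminescence read after 30 min.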
# FBPA coupling cs: coupling enzyme interference in Giardia aldolase counter-screen; coupling enzyme system counterscreen, AmpLite Red fluorescence; activity change, negative = inhibition, % at 58.2 µM, hits read low; 290,000 compounds, 0.67% hits; AID 2472; in the data active = activity change below about -30%
#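 Counterscreen lacking aldolase: glyceraldehyde-3-phosphate coupling-enzyme reagent preincubated 10 min at RT with compound (at 57.5 uM final), then substrate/coupling system with AmpLite Red added; fluorescence read at 525/598 nm after 20 min RT.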
# Giardia killer: Giardia lamblia killing | 340,000 compounds, 0.15% hits | Giardia lamblia trophozoite viability | activity change, % at 7.66 µM, hits read low; in the data active = activity change below about -80%; inconclusive = between about -30% and that limit;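 note: parasites exposed to compound for two days anaerobically before the ATP read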
#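 Compounds were tested on trophozoites seeded at 100 cells/well and held 48 hrs at 37 deg C anaerobically. An ATP-based luminescent kit measured the remaining live cells.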
# Sfp inh: inhibitors of Bacillus subtilis Sfp phosphopantetheinyl transferase | Q9F4F7 | Biochemical Sfp PPTase activity, qHTS | Potency, µM, for the others: largest response in the series, negative = inhibition, actives largely listed as inhibitors | 310,000 compounds, 3.5% hits | AID 1490;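 note: the enzyme is Sfp with the accession as filed and its product quenches rhodamine fluorescence; potency is the fitted concentration of half-maximal effect; 0% = enzyme reaction without inhibitor and -100% = no enzyme wells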
#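 Step 1, compound plus 15 nM Sfp-PPTase, 15 min, room temperature. Step 2, add rhodamine-CoA (5 uM) and BHQ-2-YbbR (12.5 uM). Step 3, read 525/598 nm fluorescence at 0 and 30 min.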
# * hit, by the source's call; ? = inconclusive; . = no result shown. Unless noted, calls come from the whole dose curve; as a rule, active = well fitted curve in the direction sought with a large enough effect; inconclusive = small, poorly fitted or top-dose-only effect, or another doubt; inactive = no such curve, though single readings can be large; an effect the other way counts as inactive or inconclusive. Unless noted, % is set by controls: 0 for no effect and ±100 for the full control effect.
SMILES,ELG1 DNA repair,FBPA coupling cs,Giardia killer,Sfp inh
COc1cc(/C=C(\C#N)c2nc3ccccc3n2C)cc(OC)c1O,?,-3,-8,6%
COc1ccc(S(=O)(=O)N2CCC(CN3C(=O)c4cccc5cccc(c45)C3=O)CC2)cc1,10µM*,3,5,-11%
Cc1cc(C)c2[nH]c(=O)c(CN(Cc3cccs3)C(=S)NCC3CCCO3)cc2c1 (stereo not given),26µM*,1,17,-1%
COc1cc(S(=O)(=O)N2CCOCC2)ccc1NC(=O)COC(=O)c1ccc(Cl)nc1,0%,.,-4,.
CCOc1cc(/C=C2\N=C(SC(C)C(N)=O)N(c3ccc(OC(F)F)cc3)C2=O)ccc1O (stereo not given),?,.,18,45µM*
CC(CC(=O)N1CCN(c2ccccc2)CC1)S(=O)(=O)c1ccc2c(c1)NC(=O)CO2 (stereo not given),10µM*,.,33,6%
S=C(NCC1CCCO1)N1CCN(c2cccc(Cl)c2)CC1 (stereo not given),?,4,-27,6%
O=C(NC(C(=O)c1ccccc1)c1ccccc1)c1ccccc1 (stereo not given),.,.,5,.
CCCCn1c(C23CC4CC(CC(C4)C2)C3)n[nH]c1=S,0%,7,3,-15%
Cc1ccc(S(=O)(=O)N(C)CC(=O)N2CCN(Cc3ccc4c(c3)OCO4)CC2)cc1,?,0,-12,-3%
Cc1sc(NC(=O)CCC(=O)O)c(C(N)=O)c1-c1ccccc1,16%,17,-14,35µM*
CC(=O)NNC(=O)c1sc(=S)n2c1[nH]c(=O)c1sccc12,?,0,-2,18µM*
CC(C)OC(=O)c1cn(-c2ccccc2)nc1-c1ccco1,-6%,0,-13,8.9µM*
O=C(NCc1cccs1)Nc1cccs1,17%,-5,-1,18µM*
CCc1ccc(S(=O)(=O)/N=C2\C=C(Nc3ccc(O)cc3)C(=O)c3ccccc32)cc1,3.3µM*,-35*,-19,-11%
COc1ccc(CCN2C(=O)C=CC2=O)cc1OC,.,.,9,.
CCOC(=O)c1c(NC(=O)COC(=O)c2ccc(O)cc2)sc(C(=O)NC)c1C,.,.,-15,.
COc1ccc(C2=C(C=Nc3c(C)n(C)n(-c4ccccc4)c3=O)C(c3ccccc3C)c3ccccc3O2)cc1OC (stereo not given),2.9µM*,-2,-3,?
O=C(O)c1ccc(NC(=S)NC2CCCCC2)cc1,26%,-4,6,?
O=C(NCC1CCCN1S(=O)(=O)c1cccs1)c1ccccc1F (stereo not given),4%,.,-5,.
O=C1N[C@@H](Cc2c[nH]c3ccccc23)COC(=O)[C@H](Cc2ccc(F)cc2)C/C=C\C[C@@H]1CC(=O)N(CCO)Cc1ccccc1,23µM*,.,-10,.
Cc1nn2c(NCc3ccccn3)cc(C(C)C)nc2c1-c1ccccc1,?,2,6,-10%
COc1cc(C(=S)N2CCN(c3ccccc3Cl)CC2)cc(O)c1O,-20%,-7,18,35µM*
Cc1cccc(C(=O)NN2S(=O)(=O)c3ccccc3S2(=O)=O)c1,1%,0,-13,50µM*
Cc1csc(C(=O)O)c1NC(=O)c1c(Cl)cccc1Cl,9%,0,-1,5%
SMILES,ELG1 DNA repair,FBPA coupling cs,Giardia killer,Sfp inh
COc1cccc(CN(C)C(=O)CNC(=O)c2ccc(-c3ccccc3)cc2)c1OC,?,0,1,-2%
Cc1cc(=O)[nH]c(NN)n1,18%,0,-3,45µM*
COc1cc(C(=S)N2CCCC2)cc(OC)c1OS(=O)(=O)c1ccc(NC(C)=O)cc1,-26%,4,10,35µM*
CCOC(=O)c1cc(-c2ccccc2)sc1NC(=O)C(C)N1C(=O)NC(C)(c2ccc(Cl)cc2)C1=O (stereo not given),26µM*,0,-14,19%
O=C(NC(=S)Nc1ccccc1N1CCCC1)c1ccc(-c2cccc([N+](=O)[O-])c2)o1,15µM*,0,3,-6%
COc1cc(-n2nnnc2SC)c(OC)cc1Cl,-4%,1,23,24%
CC(C)CN1C(=O)c2ccc(C(=O)Nc3ccc(OCC(=O)O)cc3)cc2C1=O,11%,6,-22,10%
Cc1sc2nc(CSCC(=O)Nc3ccc(Cl)cc3F)[nH]c(=O)c2c1C,2%,.,8,.
Cc1ccc(S(=O)(=O)N2CCCc3cc(NC(=O)c4c(F)cccc4F)ccc32)cc1,23µM*,.,5,11%
CN1CCN(c2ccc(S(=O)(=O)N3CCCCC3)cc2NC(=O)Cc2c(F)cccc2Cl)CC1,10%,.,-19,.
O=C(C1CCCCC1)N1CCN(c2nc(-c3ccc(F)cc3)cs2)CC1,21µM*,-1,-1,-5%
CCC(C)(CN(C)C)OC(=O)c1ccccc1 (stereo not given),?,.,-19,.
CCOC(=O)C1CCCN(C(=O)/C(=C/c2ccco2)NC(=O)c2ccccc2)C1 (stereo not given),0%,-1,13,?
FC(F)(F)c1ccc(Cl)c(-n2c(Cc3cccs3)n[nH]c2=S)c1,?,-3,3,79µM*
NS(=O)(=O)c1ccc(NC(=O)CN2CCc3ccccc3C2)cc1,-11%,0,8,5%
NCCCC(N)CC(=O)NC1CNC(=O)C(C2CC(O)N=C(N)N2)NC(=O)/C(=C/NC(N)=O)NC(=O)C(CO)NC(=O)C(CO)NC1=O (stereo not given),.,.,.,10%
Cc1cccc(C)c1NC(=O)CNC(=O)C(C)NC(C)c1ccccc1Br (stereo not given),6%,.,16,.
O=C(Nc1ccccn1)c1cc(-c2cccc(Cl)c2)nc2ccccc12,18µM*,0,9,2%
COc1c(C)cc(C(=O)C2CCCN(Cc3cnc(N4CCOCC4)s3)C2)cc1C (stereo not given),21µM*,0,17,-14%
O=C1/C(=C\c2cccc([N+](=O)[O-])c2O)SC(=S)N1Cc1ccccc1,8.2µM*,2,-27,?
O=C(Nc1nc(-c2ccccn2)cs1)c1ccc([N+](=O)[O-])o1,?,-3,?,16µM*
NC(=O)c1ccccc1NC(=O)CN1CCN(Cc2ccccc2)CC1,-2%,4,?,13%
CCC(C)C1/C=C\CCCC(=O)N1Cc1ccc(C)cc1 (stereo not given),.,0,.,-14%
CC12CN(C(=O)c3cccc([N+](=O)[O-])c3)C3(C#N)CC1CCC23C (stereo not given),3%,3,10,-5%
CCOC(=O)C1CCCN(C(=O)CNC(=O)c2nn(-c3ccc(OC)c(Cl)c3)c(=O)c3ccccc23)C1 (stereo not given),?,1,-28,25%
CC(=O)NC(=S)Nc1sc2c(c1C#N)CCCCC2,?,6,7,50µM*
CCNC(=O)c1ccc(C2SCC(=O)N2CCc2ccccc2)cc1 (stereo not given),-8%,3,-13,-6%
CCc1ccc(/C=C/C(=O)c2c(C)cc(C)[nH]c2=O)cc1,21µM*,2,-24,8%
CCOC(=O)Nc1c(O)ccc2oc(C)c(-c3ccccc3)c12,?,-57*,-11,15%
